Compound in the test: Nc1ncnc2c1ncn2[C@@H]1O[C@H](COP(=O)(O)OP(=O)(O)OP(=O)(O)O)[C@@H](O)[C@H]1O [adenosine 5'-triphosphate]
The test can be described thus: log2 fold change of tryptic peptide abundance, ligand vs vehicle (limited proteolysis) (log2 ratio); higher = more trypsin-susceptible (destabilized). The following applies: ligand concentration: 5 mM; sample: E. coli desalted lysate; replicate design: treated before aliquoting. On the procedure: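 HT-PELSA: desalted E. coli K-12 BW25113 lysate (with 12 mM MgCl2) incubated with 5 mM ATP (pH 7) or water for 30 min at 25 C, then a 4 min trypsin pulse at 22 C. Peptides were quantified by DIA-MS (4 replicates). Value is the peptide log2 fold change (treated/control); negative = stabilized. Scale: negative = ligand-stabilized region.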
UniProt P37440, sequence (P37440 whole entry): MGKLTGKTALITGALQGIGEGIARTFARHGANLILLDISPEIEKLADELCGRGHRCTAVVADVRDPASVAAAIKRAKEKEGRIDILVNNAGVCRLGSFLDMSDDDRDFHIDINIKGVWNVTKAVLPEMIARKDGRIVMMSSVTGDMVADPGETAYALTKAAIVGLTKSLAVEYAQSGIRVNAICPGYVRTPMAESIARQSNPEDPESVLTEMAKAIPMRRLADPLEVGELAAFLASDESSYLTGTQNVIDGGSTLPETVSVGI
UniProt P45527, sequence (P45527 whole entry): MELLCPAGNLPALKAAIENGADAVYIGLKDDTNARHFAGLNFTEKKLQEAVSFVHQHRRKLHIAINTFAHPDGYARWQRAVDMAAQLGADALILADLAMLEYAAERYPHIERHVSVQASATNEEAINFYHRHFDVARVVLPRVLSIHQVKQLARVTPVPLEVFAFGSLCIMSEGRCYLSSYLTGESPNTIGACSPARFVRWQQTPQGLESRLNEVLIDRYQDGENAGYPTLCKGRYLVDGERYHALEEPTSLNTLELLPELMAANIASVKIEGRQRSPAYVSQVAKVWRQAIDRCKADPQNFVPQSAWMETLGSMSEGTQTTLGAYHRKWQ
UniProt P23883, sequence (P23883 whole entry): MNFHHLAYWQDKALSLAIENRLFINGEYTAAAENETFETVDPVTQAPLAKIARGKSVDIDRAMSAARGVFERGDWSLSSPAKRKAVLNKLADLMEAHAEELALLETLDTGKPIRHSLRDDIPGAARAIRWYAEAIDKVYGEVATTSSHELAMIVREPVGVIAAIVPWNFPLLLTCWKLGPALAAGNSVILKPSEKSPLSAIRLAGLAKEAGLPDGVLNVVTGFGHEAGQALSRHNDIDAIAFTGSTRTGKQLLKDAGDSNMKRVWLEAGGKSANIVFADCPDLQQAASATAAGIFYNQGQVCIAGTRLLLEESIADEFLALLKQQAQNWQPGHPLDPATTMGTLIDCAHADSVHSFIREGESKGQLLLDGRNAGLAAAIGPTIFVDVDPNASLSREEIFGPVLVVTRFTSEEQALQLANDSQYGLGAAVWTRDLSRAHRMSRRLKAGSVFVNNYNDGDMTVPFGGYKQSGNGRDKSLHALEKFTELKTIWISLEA
UniProt P04693, sequence (P04693 whole entry): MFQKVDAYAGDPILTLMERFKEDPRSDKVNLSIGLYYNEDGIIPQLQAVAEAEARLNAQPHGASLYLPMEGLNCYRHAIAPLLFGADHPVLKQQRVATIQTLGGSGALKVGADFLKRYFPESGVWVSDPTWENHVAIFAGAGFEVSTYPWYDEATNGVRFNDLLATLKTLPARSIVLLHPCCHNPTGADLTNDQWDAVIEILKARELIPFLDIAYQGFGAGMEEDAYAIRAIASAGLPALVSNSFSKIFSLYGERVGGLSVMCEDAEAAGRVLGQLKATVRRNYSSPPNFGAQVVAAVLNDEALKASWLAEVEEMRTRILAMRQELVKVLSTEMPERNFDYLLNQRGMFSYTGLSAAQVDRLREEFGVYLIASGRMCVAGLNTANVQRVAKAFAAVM
UniProt P0AG16, sequence (P0AG16 whole entry): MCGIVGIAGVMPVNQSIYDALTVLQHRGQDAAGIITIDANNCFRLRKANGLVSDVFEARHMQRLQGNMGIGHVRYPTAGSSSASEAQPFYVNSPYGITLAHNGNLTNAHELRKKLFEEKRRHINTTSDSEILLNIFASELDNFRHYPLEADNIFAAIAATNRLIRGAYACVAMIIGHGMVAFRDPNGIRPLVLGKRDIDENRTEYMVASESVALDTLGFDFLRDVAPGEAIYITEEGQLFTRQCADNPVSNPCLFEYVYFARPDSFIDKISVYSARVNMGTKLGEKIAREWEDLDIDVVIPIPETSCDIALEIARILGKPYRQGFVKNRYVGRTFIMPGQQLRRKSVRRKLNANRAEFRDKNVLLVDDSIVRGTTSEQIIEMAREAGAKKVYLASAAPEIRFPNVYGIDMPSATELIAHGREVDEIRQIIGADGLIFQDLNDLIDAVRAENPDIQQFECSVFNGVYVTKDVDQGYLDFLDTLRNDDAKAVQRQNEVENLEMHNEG
UniProt P42589, sequence (P42589 whole entry): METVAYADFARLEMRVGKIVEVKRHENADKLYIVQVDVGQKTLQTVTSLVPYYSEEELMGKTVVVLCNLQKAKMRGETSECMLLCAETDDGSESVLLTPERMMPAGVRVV
UniProt P14294, sequence (P14294 whole entry): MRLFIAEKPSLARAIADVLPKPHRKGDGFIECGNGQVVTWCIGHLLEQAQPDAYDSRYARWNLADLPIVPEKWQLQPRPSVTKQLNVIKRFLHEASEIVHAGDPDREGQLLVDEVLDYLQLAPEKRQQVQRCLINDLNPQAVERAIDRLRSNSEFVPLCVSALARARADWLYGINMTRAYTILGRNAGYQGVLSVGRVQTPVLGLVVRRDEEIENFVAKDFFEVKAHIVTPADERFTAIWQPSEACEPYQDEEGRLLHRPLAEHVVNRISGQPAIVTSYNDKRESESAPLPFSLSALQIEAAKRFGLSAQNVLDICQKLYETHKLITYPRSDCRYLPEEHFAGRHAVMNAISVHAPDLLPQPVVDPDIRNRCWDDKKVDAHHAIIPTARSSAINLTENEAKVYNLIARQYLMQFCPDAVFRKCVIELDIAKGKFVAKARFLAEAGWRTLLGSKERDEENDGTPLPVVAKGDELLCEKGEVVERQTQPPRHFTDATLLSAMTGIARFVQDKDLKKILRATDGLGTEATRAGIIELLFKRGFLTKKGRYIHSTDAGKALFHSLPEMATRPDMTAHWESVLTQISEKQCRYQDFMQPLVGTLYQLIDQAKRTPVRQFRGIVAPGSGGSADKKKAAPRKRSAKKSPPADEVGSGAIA
UniProt P75958, sequence (P75958 whole entry): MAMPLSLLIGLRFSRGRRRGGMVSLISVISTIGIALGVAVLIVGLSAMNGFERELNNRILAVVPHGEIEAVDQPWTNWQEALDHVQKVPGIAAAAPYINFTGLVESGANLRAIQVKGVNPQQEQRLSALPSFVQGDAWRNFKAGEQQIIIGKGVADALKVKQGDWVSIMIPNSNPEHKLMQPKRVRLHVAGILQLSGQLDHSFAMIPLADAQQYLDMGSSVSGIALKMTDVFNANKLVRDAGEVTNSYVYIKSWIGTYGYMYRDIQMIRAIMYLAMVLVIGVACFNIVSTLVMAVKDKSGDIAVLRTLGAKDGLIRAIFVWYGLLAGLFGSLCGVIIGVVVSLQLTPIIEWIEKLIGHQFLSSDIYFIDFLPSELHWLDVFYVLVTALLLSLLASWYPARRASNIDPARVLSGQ
“UniProt P14294 (peptide sequence: VQTPVLGLVVR, peptide start residue: 198)”: the log2 fold change is -0.642. Turning to “UniProt P42589 (peptide sequence: TVVVLCNLQK, peptide start residue: 62)”, the log2 fold change was -0.415. For the target “UniProt P23883 (peptide sequence: ALSLAIENR, peptide start residue: 13)”, the log2 fold change was -2.59.

For the target “UniProt P75958 (peptide sequence: GVADALK, peptide start residue: 153)”, the log2 fold change was -0.59.

As to “UniProt P04693 (peptide sequence: HAIAPLLFGADHPVLKQQR, peptide start residue: 77)”, the log2 fold change stood at 0.961.

For “UniProt P37440 (peptide sequence: LADELCGR, peptide start residue: 45)”, the log2 fold change is -0.817. “UniProt P0AG16 (peptide sequence: TFIMPGQQLR, peptide start residue: 334)”: the log2 fold change is -0.26.

Turning to “UniProt P45527 (peptide sequence: KLQEAVSFVHQHRR, peptide start residue: 46)”, the log2 fold change came out at 0.779.

The record behind these values is the supplement of paper PMC12819154, “High-throughput peptide-centric local stability assay extends protein–ligand identification to membrane proteins, tissues and bacteria” (Nature Structural & Molecular Biology, 2025).
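Note: lysate desalted by size exclusion to strip endogenous ATP, peptide intensities built from DIA-NN precursor signals, and peptides missing any value discarded before comparison.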
